According to ChEMBL document CHEMBL4513216, “Probing the Open Global Health Chemical Diversity Library for Multistage-Active Starting Points for Next-Generation Antimalarials” (ACS Infect Dis, 2020):
About 2,700 (4%) of roughly 68,000 compounds showed an effect of 50% or more. Many of the other results were omitted from the sample, so strong results are more common in it than they were.

Test system: Plasmodium berghei
Assay: Screen against P. berghei liver stage (PbLuc), transformed with Luciferase, at 2uM
Assay type: functional, HepG2
Conditions: tested at 2 uM

SMILES	INHIBITION [%]
COc1cc(N2CCC3(CCN(Cc4nccs4)CC3)C2)ncn1	7.71
CN(C(=O)c1cccnc1)C1CCCN(CCc2ccccc2)C1 (stereo not drawn)	52.08
CC(C)C(=O)NCCNC(=O)C12CCC(=O)N1c1cc(Cl)ccc1S2 (stereo not drawn)	79.21
CN(CC(=O)NCC(F)(F)F)C(=O)c1ccc(C(=O)OC(C)(C)C)cc1	-16.4
Cc1cc(C)n(CC(=O)N2C[C@H]3CC[C@@H](C2)N(CC2CCC2)C3)c(=O)n1	41.07
CCC(C)(C)NC(=O)CN(Cc1cccc(O)c1)C1CCC(O)CC1 (stereo not drawn)	6.85
Cc1ccc(CCC(C)NC2CCN(C(N)=O)CC2)cc1 (stereo not drawn)	-5.43
Cc1cccc(NCCNc2ccc(C#N)cn2)n1	60.79
Cc1nc(CN2CC[C@@H]3O[C@@H](C(=O)N4CCOCC4)C[C@@H]32)cs1	34.24
CCOC(=O)C(C)Nc1cccc(COCc2ccco2)c1 (stereo not drawn)	-5.44
CC(C)c1cc(C(=O)N[C@@H]2CC[C@@H](Oc3ccccc3)[C@@H]2O)on1	19.69
Cc1ccc(CN(CCCn2ccnc2)Cc2cc(F)ccc2F)s1	20.71
CCn1ncc(NC(=O)c2cc(C3CC3)nc3c2c(C)nn3C)c1C	52.52
O=C1CC(c2ccccc2F)c2c(n3ccsc3nc2=O)N1 (stereo not drawn)	25.47
CC(C)n1cnnc1C1CCCN(S(=O)(=O)CC2CCCC2)C1 (stereo not drawn)	60.42
Cc1noc(C(C)N2CCN(CC(=O)N3CCCC3)CC2)n1 (stereo not drawn)	-14.01
Cc1nc(NCc2ccccc2)cc(C(C)Cn2nc(C)c(C)c2C)n1 (stereo not drawn)	-30.88
Cc1nnn2c1COC(CNC(=O)c1cccn1C)C2 (stereo not drawn)	42.4
CNc1nc(C(=O)N2CCn3nc(C(=O)OC)cc3C2)cs1	-0.15
Cc1nnc(SCC(=O)N2CCc3[nH]nc(C4CCC4)c3C2)o1	22.34
CC(CN1CCOCC1)NC(=O)N1CCCC1 (stereo not drawn)	34.93
COCC1(C(=O)N2CCC(c3nccn3CC3CC3)CC2)CCC1	52.57
CC(NC(=O)COc1cccc[n+]1[O-])C1CC1 (stereo not drawn)	25.69
COc1cnc(N2C[C@H](CO)C[C@H](CN3CCOCC3)C2)nc1	-3.87
CC(C)c1nnc2n1CCN(C(=O)CN1Cc3ccccc3C1=O)C2	53.03
O=C(COc1cccc2c1CCC2=O)NCc1ccccc1Cl	-21.15
COc1ccc(-c2noc(C3CC(C(C)C)=NO3)n2)cc1 (stereo not drawn)	7.37
CSCC(C)(O)CNS(=O)(=O)c1ccc(F)cc1 (stereo not drawn)	-40
